Several values for one entry are separate records, joined by “and”; a condition that tells them apart may be missing. Identical values can stand only once. Results filed as inconclusive are left out. Values without a mark were called inactive. Activity calls are given as the source filed them. Calls come from the whole dose curve; as a rule, active = well fitted inhibition curve with a large enough effect; inconclusive = small, poorly fitted or top-dose-only effect; inactive = flat fitted curve, though single readings scatter.
Assays:
CRL-7250 = normal cell line; test: Cytotoxic Profiling of Annotated Libraries Using Quantitative High-Throughput Screening (AID 1296008); conditions: Five cell lines viability, CellTiter-Glo ATP luminescence, 48-72 h; max response: stronger effect = lower value; for max response: % is set by controls: 0 for no effect and ±100 for the full control effect
How it was run: (§1)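 Cytotoxicity was measured as CellTiter-Glo ATP luminescence, read after 10 min at room temperature. Compound treatment of the cells lasted 48 or 72 hr at 37 degrees Celsius in a qHTS format.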

KB-3-1 = test: as above; conditions: Five cell lines viability, CellTiter-Glo ATP luminescence, 48-72 h; max response: stronger effect = lower value
How it was run: as §1

MCC-13 = test: qHTS assay to identify novel small-molecules to repurpose for Merkel cell carcinoma treatment (AID 1296009); conditions: MCC and control cell lines, CellTiter-Glo viability, 72 h; series mostly up to 46 µM; for activity change, negative = cytotoxicity: % is set by controls: 0 for no effect and ±100 for the full control effect
How it was run: (§2)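 Cell viability, measured as CellTiter-Glo luminescence, was normalized between DMSO and no-cell wells. The cells had been exposed to 8- or 11-point compound dilutions for 72 hr at 37 degree celsius.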

MKL-1 = test: as above; conditions: MCC and control cell lines, CellTiter-Glo viability, 72 h; series mostly up to 46 µM
How it was run: as §2

MKL-2 = test: as above; conditions: MCC and control cell lines, CellTiter-Glo viability, 72 h; series mostly up to 46 µM
How it was run: as §2

HaCat [1] = test: Cytotoxic Profiling of Annotated Libraries Using Quantitative High-Throughput Screening (AID 1296008); conditions: Five cell lines viability, CellTiter-Glo ATP luminescence, 48-72 h; max response: stronger effect = lower value; for max response: % is set by controls: 0 for no effect and ±100 for the full control effect
How it was run: as §1

NIH3T3 [2] = test: as above; conditions: Five cell lines viability, CellTiter-Glo ATP luminescence, 48-72 h; max response: stronger effect = lower value
How it was run: as §1

MCC-26 = test: qHTS assay to identify novel small-molecules to repurpose for Merkel cell carcinoma treatment (AID 1296009); conditions: MCC and control cell lines, CellTiter-Glo viability, 72 h; series mostly up to 46 µM
How it was run: as §2

PC15 = test: qHTS profiling for inhibitors of Plasmodium falciparum proliferation (AID 504749); conditions: P. falciparum in erythrocytes, SYBR Green DNA, 72 h; series mostly up to 28.7 µM
How it was run: (§3)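 SYBR Green fluorescence of parasite DNA, read after lysis and overnight dark incubation, measured growth over 72 h in erythrocyte culture at 0.3% parasitemia and 2.5% hematocrit. Data normalised to DMSO and 0.29 uM artemisinin, with plate-drift correction.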

PC49 = test: as above; conditions: P. falciparum in erythrocytes, SYBR Green DNA, 72 h; series mostly up to 28.7 µM
How it was run: as §3

TAB109 = test: as above; conditions: P. falciparum in erythrocytes, SYBR Green DNA, 72 h; series mostly up to 28.7 µM
How it was run: as §3

TAB165 = test: as above; conditions: P. falciparum in erythrocytes, SYBR Green DNA, 72 h; series mostly up to 28.7 µM
How it was run: as §3

W2 = test: as above; conditions: P. falciparum in erythrocytes, SYBR Green DNA, 72 h; series mostly up to 28.7 µM
How it was run: as §3

PC26 = test: as above; conditions: P. falciparum in erythrocytes, SYBR Green DNA, 72 h; series mostly up to 28.7 µM
How it was run: as §3

SC27B = test: as above; conditions: P. falciparum in erythrocytes, SYBR Green DNA, 72 h; series mostly up to 28.7 µM
How it was run: as §3

TAB113 = test: as above; conditions: P. falciparum in erythrocytes, SYBR Green DNA, 72 h; series mostly up to 28.7 µM
How it was run: as §3

NIH3T3 [3] = test: qHTS assay to identify novel small-molecules to repurpose for Merkel cell carcinoma treatment (AID 1296009); conditions: MCC and control cell lines, CellTiter-Glo viability, 72 h; at 44.8 µM (top of the series) unless noted
How it was run: as §2

HACAT [4] = test: as above; conditions: MCC and control cell lines, CellTiter-Glo viability, 72 h; series mostly up to 44.8 µM
How it was run: as §2

HEK293 = test: Cytotoxic Profiling of Annotated Libraries Using Quantitative High-Throughput Screening (AID 1296008); conditions: Five cell lines viability, CellTiter-Glo ATP luminescence, 48-72 h; max response: stronger effect = lower value; for max response: % is set by controls: 0 for no effect and ±100 for the full control effect
How it was run: as §1
Note: nearly all actives have a fitted effect of over 60% in size.
Potency is the fitted concentration of half-maximal effect.

CC1(C)CCC(c2ccc(Cl)cc2)=C(CN2CCN(c3ccc(C(=O)NS(=O)(=O)c4ccc(N[C@H](CCN5CCOCC5)CSc5ccccc5)c(S(=O)(=O)C(F)(F)F)c4)cc3)CC2)C1
max response (CRL-7250): 3.93%
max response (KB-3-1): -2.09%
Potency (MCC-13): inactive
Potency (MKL-1): 0.418 µM (active)
Potency (MKL-2): 0.264 µM (active)

CCC(=C(c1ccccc1)c1ccc(OCCN(C)C)cc1)c1ccccc1
max response (CRL-7250): 3.45%
max response (HaCat [1]): 2.08%
max response (KB-3-1): -16.9%
max response (NIH3T3 [2]): 1.38%
Potency (MCC-13): inactive
Potency (MCC-26): inactive

COc1cc(C(=O)NS(=O)(=O)c2ccccc2C)ccc1Cc1cn(C)c2ccc(NC(=O)OC3CCCC3)cc12
Potency (PC15): inactive
Potency (PC49): inactive
Potency (TAB109): inactive
Potency (TAB165): inactive
Potency (W2): 7.57 µM (active)
outcome (CRL-7250): inactive
max response (KB-3-1): -2.66%
Potency (MKL-1): inactive

Cc1[nH]nc2ccc(-c3cncc(OC[C@@H](N)Cc4ccccc4)c3)cc12
Potency (CRL-7250): 2.64 µM (active) and 5.8 µM (active)
Potency (HaCat [1]): 1.32 µM (active) and 411 nM (active)
Potency (KB-3-1): 332 nM (active)
Potency (NIH3T3 [2]): 3.72 µM (active) and 7.31 µM (active)
Potency (MCC-13): 4.18 µM (active)
Potency (MCC-26): 6.62 µM (active)
Potency (MKL-1): 1.87 µM (active)
Potency (MKL-2): 1.66 µM (active)

CN1c2cc(O)c(N=NC(N)=O)cc2CC1S(=O)(=O)O (stereo not given)
Potency (PC15): inactive
Potency (PC26): inactive
Potency (PC49): inactive
Potency (SC27B): inactive
Potency (TAB109): inactive
Potency (TAB113): inactive
Potency (TAB165): inactive
Potency (W2): inactive
outcome (CRL-7250): inactive
max response (HaCat [1]): -1.08%
outcome (KB-3-1): inactive
outcome (NIH3T3 [2]): inactive
Potency (MCC-13): inactive
Potency (MCC-26): inactive
Potency (MKL-1): inactive
Potency (MKL-2): inactive
outcome (NIH3T3 [3]): inactive

COc1cc(C(C)C)c2c(c1)S(=O)(=O)N(COc1cc(=O)n3cccc(OCCN4CCCCC4)c3n1)C2=O
max response (CRL-7250): -9.13%
outcome (HaCat [1]): inactive
outcome (KB-3-1): inactive
outcome (NIH3T3 [2]): inactive
Potency (HACAT [4]): inactive
Potency (MCC-13): inactive
Potency (MKL-1): inactive
Potency (MKL-2): inactive
outcome (NIH3T3 [3]): inactive

COc1ccc(C(=O)CC2(O)C(=O)Nc3c(Cl)ccc(Cl)c32)cc1 (stereo not given)
Potency (HEK293): 2.64 µM (active)
Potency (HaCat [1]): 4.11 µM (active)
Potency (KB-3-1): 3.72 µM (active) and 5.17 µM (active)
Potency (NIH3T3 [2]): 9.35 µM (active) and 2.91 µM (active)

CC1(C)O[C@@H]2C[C@@H]3[C@H]4C[C@@H](F)C5=CC(=O)C=C[C@]5(C)[C@@]4(F)[C@@H](O)C[C@]3(C)[C@]2(C(=O)CO)O1
Potency (PC15): inactive
Potency (PC49): inactive
Potency (SC27B): inactive
Potency (TAB109): inactive
Potency (TAB113): inactive
Potency (TAB165): inactive
Potency (W2): inactive
max response (CRL-7250): -20%
max response (HaCat [1]): -6.44%
outcome (KB-3-1): inactive
max response (NIH3T3 [2]): -12.4%
Potency (MCC-13): inactive
Potency (MCC-26): inactive
Potency (MKL-1): inactive
Potency (MKL-2): inactive

CCc1cc2c(cc1N1CCC(N3CCOCC3)CC1)C(C)(C)c1[nH]c3cc(C#N)ccc3c1C2=O
max response (CRL-7250): -36.8% and 0.704%
max response (HaCat [1]): -16.1% and -0.553%
max response (KB-3-1): -32% and 1.82%
max response (NIH3T3 [2]): -45.1% and -2.9%
Potency (MCC-13): inactive
Potency (MKL-1): inactive

CCS(=O)(=O)c1cccc(-c2cc(C(=O)NC3CCN(C)CC3)c(C)c3[nH]c4ncc(C)cc4c23)c1
Potency (CRL-7250): 1.28 µM (active)
Potency (HaCat [1]): 4.18 µM (active) and 1.61 µM (active)
Potency (KB-3-1): 1.18 µM (active) and 904 nM (active)
Potency (NIH3T3 [2]): 10.5 µM (active) and 5.7 µM (active)
Potency (MKL-1): 0.132 µM (active)
Potency (MKL-2): 8.33 µM (active)

COc1ccc(CC2c3cc(OC)c(OC)cc3CC[N+]2(C)CCC(=O)OCCCCCOC(=O)CC[N+]2(C)CCc3cc(OC)c(OC)cc3C2Cc2ccc(OC)c(OC)c2)cc1OC (stereo not given)
max response (CRL-7250): -0.557%
max response (HaCat [1]): 3.6%
max response (KB-3-1): 4.25% and 0.363%
max response (NIH3T3 [2]): -6.84%
activity change, negative = cytotoxicity (MCC-13): -6.08% [at 9.22 µM]
activity change, negative = cytotoxicity (MKL-1): -7.93% [at 9.22 µM]
activity change, negative = cytotoxicity (MKL-2): -23.6% [at 9.22 µM]

CCCCCN(CCC12CC3CC(CC(C3)C1)C2)C(=O)NCCCc1ccncc1
max response (CRL-7250): -19%
max response (HaCat [1]): -32%
max response (NIH3T3 [2]): -9.34%
Potency (MCC-13): inactive
Potency (MCC-26): inactive
Potency (MKL-1): inactive
Potency (MKL-2): inactive

O=C(C=Cc1cccc(S(=O)(=O)Nc2ccccc2)c1)NO
Potency (CRL-7250): 21.5 µM (active)
Potency (HaCat [1]): 15.2 µM (active)
Potency (KB-3-1): 6050 nM (active)
Potency (NIH3T3 [2]): 10.8 µM (active)
Potency (MKL-1): 7.62 µM (active)
Potency (MKL-2): 3.4 µM (active)

C=CC(=O)N1CCC[C@@H](n2nc(-c3ccc(Oc4ccccc4)cc3)c3c(N)ncnc32)C1
max response (CRL-7250): 2.95%
Potency (HaCat [1]): 1.32 µM (active)
max response (KB-3-1): -15.2% and 0.931%
Potency (HACAT [4]): 1.3 µM (active)
Potency (MCC-13): inactive
Potency (MKL-1): inactive

— PubChem BioAssay (NCATS)
